# Like-named read-outs stand apart in the source and are kept apart here.
# Legend:
# [1] = test system: MAP2K6; settings: read-out: apparent Kd, n = 1
# [2] = test system: MAP4K2; settings: read-out: apparent Kd, n = 1
# [3] = compound concentrations:100 nM and 1000 nM (sheet 'Lestaurtinib' of Supplementary Table 1),run:Lestaurtinib_02381_R1,Plate:MR004
# [4] = compound concentrations:100 nM and 1000 nM (sheet 'Lestaurtinib' of Supplementary Table 1),run:Lestaurtinib_02407_R2,Plate:MR005
# [5] = compound concentrations:100 nM and 1000 nM (sheet 'Lestaurtinib' of Supplementary Table 1),run:Lestaurtinib_02422_R3,Plate:MR006
# [6] = compound concentrations:100 nM and 1000 nM (sheet 'Lestaurtinib' of Supplementary Table 1),run:Lestaurtinib_02437_R3,Plate:MR007
# [7] = compound concentrations:100 nM and 1000 nM (sheet 'Lestaurtinib' of Supplementary Table 1),run:Lestaurtinib_02473_R1,Plate:MR010
# [8] = compound concentrations:100 nM and 1000 nM (sheet 'Lestaurtinib' of Supplementary Table 1),run:Lestaurtinib_02473_R2,Plate:MR010
# [9] = compound concentrations:100 nM and 1000 nM (sheet 'Lestaurtinib' of Supplementary Table 1),run:Lestaurtinib_02487_R2,Plate:MR012
# [10] = compound concentrations:100 nM and 1000 nM (sheet 'Lestaurtinib' of Supplementary Table 1),run:Lestaurtinib_02487_R3,Plate:MR012
# [11] = compound concentrations:100 nM and 1000 nM (sheet 'Lestaurtinib' of Supplementary Table 1),run:Lestaurtinib_02496_R1,Plate:MR013
# [12] = compound concentrations:100 nM and 1000 nM (sheet 'Lestaurtinib' of Supplementary Table 1),run:Lestaurtinib_02566_R1,Plate:MR014
# [13] = compound concentrations:100 nM and 1000 nM (sheet 'Lestaurtinib' of Supplementary Table 1),run:Lestaurtinib_02566_R2,Plate:MR014
substance,measurement,setting,value
Lestaurtinib,potency estimated from few doses,"[1]; compound concentrations:100 nM and 1000 nM (sheet 'Lestaurtinib' of Supplementary Table 1),run:Lestaurtinib_02367_R3,Plate:MR003",165 nM
same,potency estimated from few doses,[1]; [3],175 nM
same,potency estimated from few doses,[1]; [4],137 nM
same,potency estimated from few doses,[1]; [5],151 nM
same,potency estimated from few doses,"[1]; compound concentrations:100 nM and 1000 nM (sheet 'Lestaurtinib' of Supplementary Table 1),run:Lestaurtinib_02437_R1,Plate:MR007",184 nM
same,potency estimated from few doses,"[1]; compound concentrations:100 nM and 1000 nM (sheet 'Lestaurtinib' of Supplementary Table 1),run:Lestaurtinib_02437_R2,Plate:MR007",189 nM
same,potency estimated from few doses,[1]; [6],22.9 nM
same,potency estimated from few doses,"[1]; compound concentrations:100 nM and 1000 nM (sheet 'Lestaurtinib' of Supplementary Table 1),run:Lestaurtinib_02438_R3,Plate:MR008",132 nM
same,potency estimated from few doses,"[1]; compound concentrations:100 nM and 1000 nM (sheet 'Lestaurtinib' of Supplementary Table 1),run:Lestaurtinib_02443_R2,Plate:MR009",140 nM
same,potency estimated from few doses,[1]; [7],176 nM
same,potency estimated from few doses,[1]; [8],144 nM
same,potency estimated from few doses,"[1]; compound concentrations:100 nM and 1000 nM (sheet 'Lestaurtinib' of Supplementary Table 1),run:Lestaurtinib_02482_R1,Plate:MR011",212 nM
same,potency estimated from few doses,"[1]; compound concentrations:100 nM and 1000 nM (sheet 'Lestaurtinib' of Supplementary Table 1),run:Lestaurtinib_02482_R3,Plate:MR011",254 nM
same,potency estimated from few doses,"[1]; compound concentrations:100 nM and 1000 nM (sheet 'Lestaurtinib' of Supplementary Table 1),run:Lestaurtinib_02487_R1,Plate:MR012",142 nM
same,potency estimated from few doses,[1]; [9],190 nM
same,potency estimated from few doses,[1]; [10],157 nM
same,potency estimated from few doses,[1]; [11],146 nM
same,potency estimated from few doses,"[1]; compound concentrations:100 nM and 1000 nM (sheet 'Lestaurtinib' of Supplementary Table 1),run:Lestaurtinib_02496_R2,Plate:MR013",132 nM
same,potency estimated from few doses,[1]; [12],207 nM
same,potency estimated from few doses,[1]; [13],121 nM
same,potency estimated from few doses,"[1]; compound concentrations:100 nM and 1000 nM (sheet 'Lestaurtinib' of Supplementary Table 1),run:Lestaurtinib_02572_R2,Plate:MR015",149 nM
same,potency estimated from few doses,"[1]; compound concentrations:100 nM and 1000 nM (sheet 'Lestaurtinib' of Supplementary Table 1),run:Lestaurtinib_02572_R3,Plate:MR015",193 nM
same,potency estimated from few doses,"[1]; compound concentrations:100 nM and 1000 nM (sheet 'Lestaurtinib' of Supplementary Table 1),run:Lestaurtinib_02577_R2,Plate:MR016",158 nM
same,potency estimated from few doses,"[1]; compound concentrations:100 nM and 1000 nM (sheet 'Lestaurtinib' of Supplementary Table 1),run:Lestaurtinib_02584_R3,Plate:MR017",243 nM
same,potency estimated from few doses,"[1]; compound concentrations:100 nM and 1000 nM (sheet 'Lestaurtinib' of Supplementary Table 1),run:Lestaurtinib_02601_R1,Plate:MR018",172 nM
same,potency estimated from few doses,"[1]; compound concentrations:100 nM and 1000 nM (sheet 'Lestaurtinib' of Supplementary Table 1),run:Lestaurtinib_02601_R3,Plate:MR018",321 nM
same,potency estimated from few doses,"[1]; compound concentrations:100 nM and 1000 nM (sheet 'Lestaurtinib' of Supplementary Table 1),run:Lestaurtinib_02606_R2,Plate:MR019",140 nM
same,potency estimated from few doses,"[1]; compound concentrations:100 nM and 1000 nM (sheet 'Lestaurtinib' of Supplementary Table 1),run:Lestaurtinib_02606_R3,Plate:MR019",180 nM
same,potency estimated from few doses,"[1]; compound concentrations:100 nM and 1000 nM (sheet 'Lestaurtinib' of Supplementary Table 1),run:Lestaurtinib_02624_R2,Plate:MR020",154 nM
same,potency estimated from few doses,"[1]; compound concentrations:100 nM and 1000 nM (sheet 'Lestaurtinib' of Supplementary Table 1),run:Lestaurtinib_02624_R3,Plate:MR020",149 nM
same,potency estimated from few doses,"[1]; compound concentrations:100 nM and 1000 nM (sheet 'Lestaurtinib' of Supplementary Table 1),run:Lestaurtinib_02724_R1,Plate:MR021",141 nM
same,potency estimated from few doses,"[1]; compound concentrations:100 nM and 1000 nM (sheet 'Lestaurtinib' of Supplementary Table 1),run:Lestaurtinib_02724_R2,Plate:MR021",113 nM
same,potency estimated from few doses,"[1]; compound concentrations:100 nM and 1000 nM (sheet 'Lestaurtinib' of Supplementary Table 1),run:Lestaurtinib_02724_R3,Plate:MR021",151 nM
same,potency estimated from few doses,"[1]; compound concentrations:100 nM and 1000 nM (sheet 'Lestaurtinib' of Supplementary Table 1),run:Lestaurtinib_02741_R1,Plate:MR023",92.6 nM
same,potency estimated from few doses,"[1]; compound concentrations:100 nM and 1000 nM (sheet 'Lestaurtinib' of Supplementary Table 1),run:Lestaurtinib_02741_R2,Plate:MR023",113 nM
same,potency estimated from few doses,"[1]; compound concentrations:100 nM and 1000 nM (sheet 'Lestaurtinib' of Supplementary Table 1),run:Lestaurtinib_02741_R3,Plate:MR023",130 nM
same,potency estimated from few doses,"[1]; compound concentrations:100 nM and 1000 nM (sheet 'Lestaurtinib' of Supplementary Table 1),run:Lestaurtinib_02748_R2,Plate:MR024",231 nM
same,potency estimated from few doses,"[1]; compound concentrations:100 nM and 1000 nM (sheet 'Lestaurtinib' of Supplementary Table 1),run:Lestaurtinib_02748_R3,Plate:MR024",190 nM
same,potency estimated from few doses,"[1]; compound concentrations:100 nM and 1000 nM (sheet 'Lestaurtinib' of Supplementary Table 1),run:Lestaurtinib_02752_R3,Plate:MR025",175 nM
same,potency estimated from few doses,"[1]; compound concentrations:100 nM and 1000 nM (sheet 'Lestaurtinib' of Supplementary Table 1),run:Lestaurtinib_02765_R1,Plate:MR026",218 nM
same,potency estimated from few doses,"[1]; compound concentrations:100 nM and 1000 nM (sheet 'Lestaurtinib' of Supplementary Table 1),run:Lestaurtinib_02765_R2,Plate:MR026",200 nM
same,potency estimated from few doses,"[1]; compound concentrations:100 nM and 1000 nM (sheet 'Lestaurtinib' of Supplementary Table 1),run:Lestaurtinib_02765_R3,Plate:MR026",115 nM
same,potency estimated from few doses,"[1]; compound concentrations:100 nM and 1000 nM (sheet 'Lestaurtinib' of Supplementary Table 1),run:Lestaurtinib_02768_R1,Plate:MR028",183 nM
same,potency estimated from few doses,"[1]; compound concentrations:100 nM and 1000 nM (sheet 'Lestaurtinib' of Supplementary Table 1),run:Lestaurtinib_02795_R1,Plate:MR022",143 nM
same,potency estimated from few doses,"[1]; compound concentrations:100 nM and 1000 nM (sheet 'Lestaurtinib' of Supplementary Table 1),run:Lestaurtinib_02802_R2,Plate:MR029",180 nM
same,potency estimated from few doses,"[1]; compound concentrations:100 nM and 1000 nM (sheet 'Lestaurtinib' of Supplementary Table 1),run:Lestaurtinib_02802_R3,Plate:MR029",440 nM
same,potency estimated from few doses,"[1]; compound concentrations:100 nM and 1000 nM (sheet 'Lestaurtinib' of Supplementary Table 1),run:Lestaurtinib_03172_R1,Plate:MR031",154 nM
same,potency estimated from few doses,"[1]; compound concentrations:100 nM and 1000 nM (sheet 'Lestaurtinib' of Supplementary Table 1),run:Lestaurtinib_03252_R2,Plate:MR032",296 nM
same,potency estimated from few doses,"[1]; compound concentrations:100 nM and 1000 nM (sheet 'Lestaurtinib' of Supplementary Table 1),run:Lestaurtinib_03260_R1,Plate:MR033",161 nM
same,potency estimated from few doses,"[1]; compound concentrations:100 nM and 1000 nM (sheet 'Lestaurtinib' of Supplementary Table 1),run:Lestaurtinib_03260_R3,Plate:MR033",140 nM
same,potency estimated from few doses,"[2]; compound concentrations:100 nM and 1000 nM (sheet 'Lestaurtinib' of Supplementary Table 1),run:Lestaurtinib_02339_R1,Plate:MR001",329 nM
same,potency estimated from few doses,"[2]; compound concentrations:100 nM and 1000 nM (sheet 'Lestaurtinib' of Supplementary Table 1),run:Lestaurtinib_02339_R2,Plate:MR001",231 nM
same,potency estimated from few doses,"[2]; compound concentrations:100 nM and 1000 nM (sheet 'Lestaurtinib' of Supplementary Table 1),run:Lestaurtinib_02364_R1,Plate:MR002",180 nM
same,potency estimated from few doses,"[2]; compound concentrations:100 nM and 1000 nM (sheet 'Lestaurtinib' of Supplementary Table 1),run:Lestaurtinib_02364_R2,Plate:MR002",196 nM
same,potency estimated from few doses,"[2]; compound concentrations:100 nM and 1000 nM (sheet 'Lestaurtinib' of Supplementary Table 1),run:Lestaurtinib_02364_R3,Plate:MR002",260 nM
same,potency estimated from few doses,"[2]; compound concentrations:100 nM and 1000 nM (sheet 'Lestaurtinib' of Supplementary Table 1),run:Lestaurtinib_02367_R2,Plate:MR003",163 nM
same,potency estimated from few doses,[2]; [3],163 nM
same,potency estimated from few doses,"[2]; compound concentrations:100 nM and 1000 nM (sheet 'Lestaurtinib' of Supplementary Table 1),run:Lestaurtinib_02381_R3,Plate:MR004",229 nM
same,potency estimated from few doses,"[2]; compound concentrations:100 nM and 1000 nM (sheet 'Lestaurtinib' of Supplementary Table 1),run:Lestaurtinib_02407_R1,Plate:MR005",134 nM
same,potency estimated from few doses,[2]; [4],149 nM
same,potency estimated from few doses,"[2]; compound concentrations:100 nM and 1000 nM (sheet 'Lestaurtinib' of Supplementary Table 1),run:Lestaurtinib_02407_R3,Plate:MR005",180 nM
same,potency estimated from few doses,"[2]; compound concentrations:100 nM and 1000 nM (sheet 'Lestaurtinib' of Supplementary Table 1),run:Lestaurtinib_02422_R1,Plate:MR006",191 nM
same,potency estimated from few doses,"[2]; compound concentrations:100 nM and 1000 nM (sheet 'Lestaurtinib' of Supplementary Table 1),run:Lestaurtinib_02422_R2,Plate:MR006",261 nM
same,potency estimated from few doses,[2]; [5],163 nM
same,potency estimated from few doses,[2]; [6],29.8 nM
same,potency estimated from few doses,"[2]; compound concentrations:100 nM and 1000 nM (sheet 'Lestaurtinib' of Supplementary Table 1),run:Lestaurtinib_02438_R1,Plate:MR008",151 nM
same,potency estimated from few doses,"[2]; compound concentrations:100 nM and 1000 nM (sheet 'Lestaurtinib' of Supplementary Table 1),run:Lestaurtinib_02438_R2,Plate:MR008",277 nM
same,potency estimated from few doses,[2]; [7],197 nM
same,potency estimated from few doses,[2]; [8],202 nM
same,potency estimated from few doses,"[2]; compound concentrations:100 nM and 1000 nM (sheet 'Lestaurtinib' of Supplementary Table 1),run:Lestaurtinib_02482_R2,Plate:MR011",222 nM
same,potency estimated from few doses,[2]; [9],182 nM
same,potency estimated from few doses,[2]; [10],244 nM
same,potency estimated from few doses,[2]; [11],231 nM
same,potency estimated from few doses,[2]; [12],259 nM
same,potency estimated from few doses,[2]; [13],180 nM
